# From PubChem BioAssay
# This is one part of a sample in which hits are shown more often than they occur.
# Pf Dd2 growth = inhibitors of Plasmodium falciparum Dd2 growth | P. falciparum Dd2 growth, SYBR Green, 72 h | Potency, µM (series often up to 28.9 µM), without a hit: top-dose activity, negative = inhibition, usual class: inhibitors | 120,000 compounds, 4.3% hits; active = well fitted inhibition curve with a large enough effect;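 note: plate controls were DMSO vehicle for no effect and reference drug for full effect; nearly all actives have a fitted effect of over 65% in size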
#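 Readout: SYBR Green fluorescence, 485 nm excitation, 535 nm emission, after ~16 h lysis at 37C. Before that, Dd2-infected red cells (2.5% hematocrit) grew 72 h with compound, 29 uM top final concentration.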
# An asterisk follows results filed as active; i = inactive; [ ] = dose if it differs, or a comment. Potency is the fitted concentration of half-maximal effect.
SMILES,Pf Dd2 growth
O=C(Cc1c[nH]c2ncc(-c3cccnc3)cc12)Nc1ccc(C(F)(F)F)cc1,-25%[44.1 µM]
COCC(=O)N1CCC2(CC1)C(=O)Nc1cc(Oc3ccccc3)c(OC)cc12,i
CCC(CC)c1cc([C@H]2CN3CC[C@H]2C[C@@H]3CNC(=O)Cc2cccs2)nc(-c2ccncc2)n1,0.71µM*
CN(C)Cc1cn(C[C@H]2C[C@@H]3CCN2C[C@@H]3C(=O)Nc2nccs2)nn1,22%[44.1 µM]
COc1ccc(-c2cc3c(=O)n(CCNC(=O)c4ccc(F)cc4)ccn3n2)cc1,i
Cc1ccccc1C(=O)N1CCN(C(=O)c2nnn3c2COC(c2ccc(Cl)cc2)C3)CC1 (centres undefined),i
O=C(c1cnn2ccccc12)N1CCCC(c2nccn2Cc2ccncc2)C1 (centres undefined),-22%
Cc1cnn(CC(=O)N2C[C@@H](COCC3CC3)[C@H](c3ccncc3)C2)c1,41%
CCOc1cc(=O)n2c(c1C(=O)Nc1cc(F)ccc1Cl)CCCC2,36%
Cn1ncc(N2CCOC(CCNc3ccc(C#N)cn3)C2)cc1=O (centres undefined),-9%
CCC(Oc1ccccc1)C(=O)Nc1cccc(OCc2cc(=O)n3cccc(C)c3n2)c1 (centres undefined),i
Cc1ccc(CN(C(=O)c2ccco2)c2ccc(CC(=O)NC(C)C)cc2)cc1,-11%
NC(=O)CCNC(=O)C1=C[C@@H](NC(=O)NC2CCCCC2)[C@@H](O)[C@H](O)C1,14%[44.1 µM]
CCc1ccc(CN2CCCC(CO)(Cc3ccc(F)cc3F)C2)cc1 (centres undefined),-2%
CC(=O)Nc1ccc(C2(C(=O)N3CCC(N4CCCCC4)CC3)CCCCC2)cc1,13µM*
Cc1cccc(CN2CCCCCNC(=O)[C@@H]3CCC[C@@H]32)c1,-27%
CCC(=O)N1CCN(C2CCN(CCc3ccccc3)C2=O)CC1 (centres undefined),i
C#C[C@H]1CN2CC[C@H]1C[C@@H]2CNS(=O)(=O)c1ccc(NC(C)=O)cc1,-6%[44.1 µM]
O=C1Nc2ccc(-c3ccco3)cc2C(=O)N2CCN(C(=O)NC3CCCCC3)C[C@H]12,i
CCOc1ccccc1CNC(=O)c1ccc2c(c1)N(S(C)(=O)=O)CC2,i
O=C(O)c1ccc2nc(-c3cc4cccc(O)c4oc3=O)[nH]c2c1,-12%
COCCNC(=O)C[C@@H]1C[C@@H](C(C)C)[C@H](CNC(=O)C2CC2)C=C1C,8.9µM*
CC1(C)[C@H](Cc2cc(COc3ccccc3)on2)C[C@@H]1NC(=O)C1CCC1,11µM*
O=C1CCN(C(=O)NCCc2ccccc2)CCCC(c2nc(-c3cccnc3)no2)CCN1 (centres undefined),i
Cc1cc(=O)n(Cc2ccccc2)c2c1c(C)nn2-c1ccccc1,7%
SMILES,Pf Dd2 growth
CNCCN1C(=O)CC[C@H]2CN(C(=O)CCN3CCCCO3)CC[C@H]21,0%
COC(=O)c1ccc2nc(CO[C@H]3CN(C(C)C)C[C@H]3F)[nH]c2c1,i
Cc1ccc2c(c1)C(C)(c1ccccc1)CC(C)(C)N2C(=O)c1ccc(F)cc1 (centres undefined),5.6µM*
O=C(N[C@H]1CCN2C(=O)c3cc(-c4ccccc4)ccc3NC(=O)[C@H]12)c1cnccn1,11µM*
COc1ccc(C)cc1Nc1nc(N)c2cc(OC)c(OC)cc2n1,2.8µM*
Cc1cnc(C(=O)N2CCCN(S(=O)(=O)c3ccccc3)CCC(=O)NCC2)cn1,19%
O=C(NCCc1ccncc1)C1CN(C(=O)c2cccc(Cl)c2)CC12CCOCC2 (centres undefined),4%
CC(C)(C)NC(=O)N1CCCC1c1nc(CCOc2ccc(F)cc2)no1 (centres undefined),-12%
COc1ccc(-c2cc([C@H]3CN4CC[C@H]3C[C@@H]4CNC(=O)NC(C)C)nc(C)n2)cc1OC,i
COCC(=O)N1CCCC(C(=O)N2CCC(OCc3ccccc3)CC2)C1 (centres undefined),-9%
COc1ccc(C(C)NC(=O)Cn2c(C)cc3nc4n(c(=O)c32)CCCCC4)cc1 (centres undefined),i
O=C(NC1CCOC2(CCOCC2)C1)c1ccc(C(F)(F)F)cc1 (centres undefined),-15%
NC(=O)c1noc(CN2CCn3nc(CCC(=O)N4CCOCC4)cc3C2)n1,-10%
CC(C)(C)OC(=O)N1CCC(c2c(C(=O)N3CCN(Cc4ccccc4)CC3)cnn2-c2cccc(Cl)c2)CC1,3.2µM*
O=C1Nc2ccccc2C12CCN(Cc1ccc(C(F)(F)F)cc1)CC2,13µM*
CCC(CC)c1cc([C@H]2CN3CC[C@H]2C[C@@H]3CNC(=O)c2cc(OC)c(OC)c(OC)c2)nc(-c2ccncc2)n1,-48%
O=C(c1ccc(Cl)nc1)N1CCc2nc(-c3ccc(Cl)cc3)nc(-c3ccccc3)c2C1,-24%
COC(=O)c1ccc2nc(C[C@@H]3C[C@@H](C(C)C)[C@H](CNC(=O)[C@@H]4CCCC[C@@H]4C(=O)O)C=C3C)[nH]c2c1,-13%
CCOC(=O)c1c(C)sc(-c2c(-c3cccc(Cl)c3)[nH]c3c2c(=O)n(C)c(=O)n3C)c1O,146%
COc1cccc(C(=O)N2CCC(N(C(C)=O)C3CCOCC3)CC2)c1,-15%
CN(Cc1cc(C2CC2)n[nH]1)c1nccc(-c2cccnc2)n1,-25%
Cc1ccc(Cl)cc1NC(c1ccc(F)cc1)c1nnc(-c2ccccc2)o1 (centres undefined),13µM*
CCO[C@H]1CN(C(=O)c2cnn(Cc3ccccc3)c2)C[C@@H]1O,-8%
Cn1c2c(cc(C(=O)N3CC[C@](C)(O)[C@@H](O)C3)c1=O)CCCC2,-12%
COc1ccc(-c2cc(N3CCC(NC(=O)c4ccc5c(c4)OCO5)C3)n[nH]2)cc1 (centres undefined),-4%
SMILES,Pf Dd2 growth
CCOC(=O)C1=C(C)N=C2SC=C(CC(=O)NCc3ccco3)N2C1c1ccccc1F (centres undefined),-18%
Cc1cn2nnc(C(=O)N3CCC(C(=O)NCc4cccc(Cl)c4)CC3)c2c(=O)[nH]1,4.5µM*
CNC(=O)C1(N2CCC[C@H]2C(=O)NCc2ccccc2)COC1,-13%[44.1 µM]
CN(C)c1ccc(CN2CCC3(C2)C(=O)Nc2ccccc23)cc1 (centres undefined),i
O=C(c1cc(-c2ccc(Br)cc2)n[nH]1)N1CCN(S(=O)(=O)c2ccc(Br)s2)CC1,8.9µM*
COc1ccc(C(=O)Nc2cc(C(F)(F)F)ccc2N2CCN(c3ccccc3)CC2)cc1OC,-7%
O=C(Cc1c[nH]c2ccccc12)N1C[C@@H](CO)[C@H](c2ccccn2)C1,-26%
Cc1cccc(NC(=O)C2CCN(S(=O)(=O)c3c(C)noc3/C=C/c3ccco3)CC2)c1C,-13%
Cc1cc2nc3n(c(=O)c2n1CC(=O)Nc1cc(F)cc(F)c1)CCCCC3,-13%
CCC1(C(=O)Nc2cc(OC)ccc2OC)CCCCC(=O)N1 (centres undefined),0%
Cn1nc(-c2ccc3ccccc3c2)cc1[C@H]1CN2CC[C@H]1C[C@@H]2CNC(=O)NCc1ccccc1,7.9µM*
Cc1ccc(CNC(=O)C2CCN(c3cn[nH]c(=O)c3)C2)o1 (centres undefined),-4%
Cc1cccc(-n2ncc(C(=O)N3CCOCC3)c2C2CCN(C(=O)OC(C)(C)C)CC2)c1,21%
Cc1ccc(OCCSc2nc3ccc(NC(=O)COc4ccc(F)cc4)cc3s2)cc1,19%
CC(=O)Nc1nc2c(s1)C[C@@H]1[C@](C)(CO)[C@H](O)CC[C@@]1(C)[C@@H]2CC(=O)N1CCOCC1,i
CS(=O)(=O)NC1CCN(c2nc(-c3cccnc3)nc3c2CNC3)CC1,4%
CCNC(=O)NC[C@H]1O[C@H](Cc2cc(CN3CCOCC3)on2)CC[C@@H]1O,-10%[44.1 µM]
